# Data published in publication PMC5540273 (PLoS ONE, 2017).
# Values joined by “and” are separate entries in the source; they are usually repeats but may differ in a detail not shown here. Equal values may be shown once. Read-outs that look alike come from different tables or passages of the source.
# What was measured:
# MEK1 = tested on: T1, MEK1; settings: concentration: 1 μM, replicates: in singlicate, n = 1
# T1 construct: gene MAP2K1
# MEK2 = tested on: T2, MEK2; settings: concentration: 1 μM, replicates: in singlicate, n = 1
# T2 construct: gene MAP2K2
# MEK3 = tested on: T3, MEK3; settings: concentration: 1 μM, replicates: in singlicate, n = 1
# T3 construct: gene MAP2K3
# MEK4 = tested on: T4, MEK4; settings: concentration: 1 μM, replicates: in singlicate, n = 1
# T4 construct: gene MAP2K4
# MEK5 = tested on: T5, MEK5; settings: concentration: 1 μM, replicates: in singlicate, n = 1
# T5 construct: gene MAP2K5
# MEK6 = tested on: T6, MEK6; settings: concentration: 1 μM, replicates: in singlicate, n = 1
# T6 construct: gene MAP2K6
# MELK = settings: concentration: 1 μM, replicates: in singlicate, n = 1
# MERTK = settings: concentration: 1 μM, replicates: in singlicate, n = 1
# MET = settings: concentration: 1 μM, replicates: in singlicate, n = 1
# MINK = tested on: T7, MINK; settings: concentration: 1 μM, replicates: in singlicate, n = 1
# T7 construct: gene MINK1
# MKK7 = settings: concentration: 1 μM, replicates: in singlicate, n = 1
# MKNK1 = settings: concentration: 1 μM, replicates: in singlicate; n = 1
# MKNK2 = settings: concentration: 1 μM, replicates: in singlicate, n = 1
# MLCK = tested on: T8, MLCK; settings: concentration: 1 μM, replicates: in singlicate; n = 1
# T8 construct: gene MYLK3
# MLK1 = tested on: T9, MLK1; settings: concentration: 1 μM, replicates: in singlicate; n = 1
# T9 construct: gene MAP3K9
# MLK2 = settings: concentration: 1 μM, replicates: in singlicate, n = 1
# MLK3 = settings: concentration: 1 μM, replicates: in singlicate; n = 1
# MRCKA = settings: concentration: 1 μM, replicates: in singlicate, n = 1
# MRCKB = tested on: T10, MRCKB; settings: concentration: 1 μM, replicates: in singlicate, n = 1
# T10 construct: gene CDC42BPB
# MST1R = settings: concentration: 1 μM, replicates: in singlicate, n = 1
# 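Note: KINOMEscan kinase panel screen.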
smiles,measurement,setting,value
CCn1cnc2c(N)ncnc21 [GW345098],%Inh,MEK1,26%
same,%Inh,MEK2,20%
same,%Inh,MEK3,26%
same,%Inh,MEK4,11%
same,%Inh,MEK5,1%
same,%Inh,MEK6,0%
same,%Inh,MELK,0%
same,%Inh,MERTK,25%
same,%Inh,MET,2%
same,%Inh,MINK,5%
same,%Inh,MKK7,0%
same,%Inh,MKNK1,0%
same,%Inh,MKNK2,0%
same,%Inh,MLCK,1%
same,%Inh,MLK1,6%
same,%Inh,MLK2,12%
same,%Inh,MLK3,4%
same,%Inh,MRCKA,0%
same,%Inh,MRCKB,2%
same,%Inh,MST1R,0%
NS(=O)(=O)c1cccc(-c2ccc3ncc(N4CCOCC4)nc3c2)c1 [GSK1535721],%Inh,MEK1,11%
same,%Inh,MEK2,0%
same,%Inh,MEK3,0%
same,%Inh,MEK4,23%
same,%Inh,MEK5,16%
same,%Inh,MEK6,4%
same,%Inh,MELK,17%
same,%Inh,MERTK,9%
same,%Inh,MET,0%
same,%Inh,MINK,27%
same,%Inh,MKK7,16%
same,%Inh,MKNK1,0%
same,%Inh,MKNK2,0%
same,%Inh,MLCK,2%
same,%Inh,MLK1,0%
same,%Inh,MLK2,27%
same,%Inh,MLK3,1%
same,%Inh,MRCKA,0%
same,%Inh,MRCKB,2%
same,%Inh,MST1R,26%
[2H]C([2H])(c1cccc(C(F)(F)F)c1C)n1ccn2c(=O)nc(N3CCOCC3)cc12 [GSK2336394],%Inh,MEK1,0%
same,%Inh,MEK2,0%
same,%Inh,MEK3,0%
same,%Inh,MEK4,35%
same,%Inh,MEK5,1%
same,%Inh,MEK6,0%
same,%Inh,MELK,0%
same,%Inh,MERTK,0%
same,%Inh,MET,0%
same,%Inh,MINK,0%
same,%Inh,MKK7,14%
same,%Inh,MKNK1,3%
same,%Inh,MKNK2,6%
same,%Inh,MLCK,3%
same,%Inh,MLK1,0%
same,%Inh,MLK2,0%
same,%Inh,MLK3,21%
same,%Inh,MRCKA,23%
same,%Inh,MRCKB,0%
same,%Inh,MST1R,33%
COc1cc2c(cc1OCCN1CCN(C)CC1)ncc1c3ccc(C#N)cc3[nH]c21,%Inh,MEK1,34%
same,%Inh,MEK2,80%
same,%Inh,MEK3,9%
same,%Inh,MEK4,0%
same,%Inh,MEK5,99.9%
same,%Inh,MEK6,11%
same,%Inh,MELK,51%
same,%Inh,MERTK,0%
same,%Inh,MET,0%
same,%Inh,MINK,93%
same,%Inh,MKK7,0%
same,%Inh,MKNK1,99.4%
same,%Inh,MKNK2,99.7%
same,%Inh,MLCK,98.8%
same,%Inh,MLK1,0%
same,%Inh,MLK2,0%
same,%Inh,MLK3,20%
same,%Inh,MRCKA,10%
same,%Inh,MRCKB,0%
same,%Inh,MST1R,7%
Cl.Cl.Cl.Fc1ccc(-c2ncn(C3CCNCC3)c2-c2ccnc(Nc3ccccc3)n2)cc1 [SB-238039],%Inh,MEK1; 1 µM,36% and 3%
same,%Inh,MEK2; 1 µM,58% and 26%
same,%Inh,MEK3; 1 µM,45% and 44%
same,%Inh,MEK4; 1 µM,31% and 6%
same,%Inh,MEK5; 1 µM,47% and 18%
same,%Inh,MEK6; 1 µM,59% and 42%
same,%Inh,MELK; 1 µM,51% and 31%
same,%Inh,MERTK; 1 µM,15% and 0%
same,%Inh,MET; 1 µM,8% and 0%
same,%Inh,MINK; 1 µM,89% and 88%
same,%Inh,MKK7; 1 µM,23% and 0%
same,%Inh,MKNK1,0%
same,%Inh,MKNK2; 1 µM,0% and 29%
same,%Inh,MLCK,0%
same,%Inh,MLK1,0%
same,%Inh,MLK2; 1 µM,40% and 6%
same,%Inh,MLK3,0%
same,%Inh,MRCKA; 1 µM,90.3% and 71%
same,%Inh,MRCKB; 1 µM,75% and 92.8%
same,%Inh,MST1R; 1 µM,0% and 40%
COc1cc2ncn(-c3cc(OCc4sccc4Cl)c(C(N)=O)s3)c2cc1OC [GSK448459],%Inh,MEK1,0%
same,%Inh,MEK2,0%
same,%Inh,MEK3,0%
same,%Inh,MEK4,15%
same,%Inh,MEK5,99.8%
same,%Inh,MEK6,0%
same,%Inh,MELK,0%
same,%Inh,MERTK,23%
same,%Inh,MET,8%
same,%Inh,MINK,50%
same,%Inh,MKK7,0%
same,%Inh,MKNK1,0%
same,%Inh,MKNK2,0%
same,%Inh,MLCK,10%
same,%Inh,MLK1,0%
same,%Inh,MLK2,0%
same,%Inh,MLK3,0%
same,%Inh,MRCKA,4%
same,%Inh,MRCKB,0%
same,%Inh,MST1R,38%
CN1c2ccc(NCc3ccc(F)cc3)cc2-c2c(cnn2C)S1(=O)=O,%Inh,MEK1,7%
same,%Inh,MEK2,27%
same,%Inh,MEK3,13%
same,%Inh,MEK4,0%
same,%Inh,MEK5,17%
same,%Inh,MEK6,0%
same,%Inh,MELK,0%
same,%Inh,MERTK,0%
same,%Inh,MET,3%
same,%Inh,MINK,26%
same,%Inh,MKK7,0%
same,%Inh,MKNK1,0%
same,%Inh,MKNK2,0%
same,%Inh,MLCK,0%
same,%Inh,MLK1,15%
same,%Inh,MLK2,22%
same,%Inh,MLK3,0%
same,%Inh,MRCKA,0%
same,%Inh,MRCKB,0%
same,%Inh,MST1R,0%
O=C(NOCC1CC1)c1ccc(F)c(F)c1Nc1ccc(I)cc1Cl,%Inh,MEK1,64%
same,%Inh,MEK2,47%
same,%Inh,MEK3,0%
same,%Inh,MEK4,0%
same,%Inh,MEK5,0%
same,%Inh,MEK6,0%
same,%Inh,MELK,0%
same,%Inh,MERTK,0%
same,%Inh,MET,0%
same,%Inh,MINK,0%
same,%Inh,MKK7,0%
same,%Inh,MKNK1,0%
same,%Inh,MKNK2,0%
same,%Inh,MLCK,0%
same,%Inh,MLK1,0%
same,%Inh,MLK2,0%
same,%Inh,MLK3,0%
same,%Inh,MRCKA,0%
same,%Inh,MRCKB,0%
same,%Inh,MST1R,0%
O=C1Cc2cc(Nc3nc(NCc4cccc(S(=O)(=O)C(F)(F)F)c4)ncc3C(F)(F)F)ccc2N1,%Inh,MEK1,0%
same,%Inh,MEK2,0%
same,%Inh,MEK3,15%
same,%Inh,MEK4,30%
same,%Inh,MEK5,0%
same,%Inh,MEK6,14%
same,%Inh,MELK,0%
same,%Inh,MERTK,0%
same,%Inh,MET,0%
same,%Inh,MINK,0%
same,%Inh,MKK7,0%
same,%Inh,MKNK1,0%
same,%Inh,MKNK2,0%
same,%Inh,MLCK,10%
same,%Inh,MLK1,0%
same,%Inh,MLK2,32%
same,%Inh,MLK3,3%
same,%Inh,MRCKA,5%
same,%Inh,MRCKB,10%
same,%Inh,MST1R,0%
